Calls of active or inactive are those of the source. A call without a number means that no potency is given here. Calls come from the whole dose curve; as a rule, active = well fitted activation curve with a large enough effect in the repeat runs; inconclusive = weak or mixed curves; inactive = flat fitted curve, though single readings scatter.

In PubChem BioAssay (Tox21) one finds Potency and cytotoxicity data, which are given here for 40 compounds.

A short description of this assay: A CellTox Green Cytotoxicity Assay to monitor cytotoxicity in HEK293 cells - 0 hour (AID 1224869). Note: nearly all actives have a fitted effect of over 50% in size. To be noted: CellTox Green fluorescence; series mostly up to 76.8 µM. The source says: National Center for Advancing Translational Sciences [NCATS]
NIH Chemical Genomics Center [NCGC]
U.S. Environmental Protection Agency [EPA]
National Institutes of Environmental Health Sciences [NIEHS]
National Toxicology Program [NTP]
Cell-based models are critical for drug discovery. Determining the natural cytotoxic effects resulting from test compounds is an essential research activity. A CellTox Green Cytotoxicity Assay to monitor cytotoxicity in real time of continues cell culture during 40 hours of the compound treatment was used to screen Tox21 10K library compounds in Hek293 cells. CellTox Green Cytotoxicity Assay is a nonlytic, homogeneous, biofluorescent method to measure cytotoxicity in cell culture after experimental manipulation. The assay system uses a proprietary asymmetric cyanine dye that is excluded from viable cells but preferentially stains the dead cell's DNA. […] Viable cells produce no appreciable increases in fluorescence. Therefore, the fluorescence signal produced by the binding interaction with dead cell DNA is proportional to cytotoxicity.
The mixture of Hek293 cell suspension and reagents were dispensed at 600cells/6 ul/well in 1536-well tissue culture treated black solid bottom plates using a Multidrop dispenser. After the assay plates were incubated at a 37 C/5% CO2 incubator for 5 hours, 23 nL of compounds dissolved in DMSO, positive and negative controls was transferred to the assay plate by a pintool work station. The plates were incubated at 37 C for 40 hours. The fluorescence intensity were measured at 0h, 8h, 16h, 24h, 32h and 40h time points using ViewLux plate reader during compound treatment.
For `CCC(CC)Nc1ccc(C)c(C)c1`, the Potency entry is “inactive”.

As to `O=C(O)C1(C(=O)O)CCC1.[NH2-].[NH2-].[Pt+2]`, the Potency entry was “inactive”.

Consider `CCO[C@H](Cc1ccc(OCCc2ccc(OS(C)(=O)=O)cc2)cc1)C(=O)O`, for which the Potency entry is “inactive”.

On to `CC/C=C\CCOC(=O)CC`, for which the Potency entry is “inactive”.

Turning to `Cc1nn(C)c(Oc2ccccc2)c1/C=N/OCc1ccc(C(=O)OC(C)(C)C)cc1`, the Potency entry was “inactive”.

As for `CN(C)CCN(Cc1ccsc1)c1ccccn1`, the Potency result was “inactive”.

For the compound `CN(C)CCOC(c1ccccc1)c1ccc(Br)cc1` (stereo not given), the Potency result was “inactive”.

In the case of `O=[N+]([O-])c1cccc(S(=O)(=O)O)c1`, the Potency entry is “inactive”.

For `CN(C)CCCN1c2ccccc2Sc2ccccc21`, the Potency entry is “inactive”.

Turning to `Cc1cccc(C)c1OCC(=O)N[C@@H](Cc1ccccc1)[C@@H](O)C[C@H](Cc1ccccc1)NC(=O)[C@H](C(C)C)N1CCCNC1=O`, the Potency entry is “inactive”.

Turning to `CCn1cc(C(=O)O)c(=O)c2cnc(N3CCNCC3)nc21`, the Potency result was “inactive”.

On to `OCc1cc(C(O)CNCCCCCCOCCCCc2ccccc2)ccc1O` (stereo not given), for which the Potency result is “inactive”.

Consider `O=C(O)c1ccc(-n2nc(-c3ccccc3O)nc2-c2ccccc2O)cc1`, for which the Potency entry was “inactive”.

As for `C#Cc1cccc(Nc2ncnc3cc(OCCOC)c(OCCOC)cc23)c1`, the Potency result is “inactive”.

For `CCCCCCCCCCCCCCCCOS(=O)(=O)O`, the Potency entry was “inactive”.

In the case of `CC1OC(=O)C(C)OC1=O` (stereo not given), the Potency entry is “inactive”.

As for `CC1(c2ccccc2)OC(C(=O)O)=CC1=O` (stereo not given), the Potency entry is “inactive”.

Turning to `Cc1cccc(Nc2ccccc2)c1`, the Potency entry is “inactive”.

As to `CCC(C)c1cc(C(C)(C)C)c(O)c(C(C)(C)C)c1` (stereo not given), the Potency entry is “inactive”.

Regarding `O[C@@H](COc1cccc2ncccc12)CN1CCN(C2c3ccccc3[C@@H]3[C@H](c4ccccc42)C3(F)F)CC1` (stereo not given in full), the Potency result is “inactive”.

As to `COc1ccc(S(=O)(=O)N2C(=O)[C@@](c3ccccc3OC)(N3C[C@H](O)C[C@H]3C(=O)N(C)C)c3cc(Cl)ccc32)c(OC)c1`, the Potency result was “inactive”.

Consider `CC1CCC(=O)C1=O` (stereo not given), for which the Potency entry is “inactive”.

For the compound `Cc1cccc(C)c1NC(=O)CN(CC(=O)O)CC(=O)O`, the Potency entry was “inactive”.

Regarding `CCOC(=O)C(O)c1ccccc1` (stereo not given), the Potency entry is “inactive”.

As for `CN1CCC(=C2c3ccccc3Sc3ccccc32)CC1`, the Potency entry is “inactive”.

For the compound `O=C(O)c1ccc(S(=O)(=O)O)cc1C(=O)O`, the Potency result was “inactive”.

Take `CC(=O)[O][Al]`: the Potency entry is “inactive”.

`CCOc1ccc(N)c([N+](=O)[O-])c1`: the Potency entry was “inactive”.

Turning to `Clc1ccc2c(c1)CCc1cccnc1C2=C1CCNCC1`, the Potency entry was “inactive”.

Regarding `CN(C)CCN(Cc1ccccc1)c1ccccn1`, the Potency result is “inactive”.

For the compound `CC1=CCCC(C)(C)C12CCC(C)O2` (stereo not given), the Potency entry was “inactive”.

Consider `Cc1oc2c(NC(=O)c3c(Cl)cccc3Cl)cccc2c1C(C)(C)O`, for which the Potency result is “inactive”.

On to `CC(C)C[C@H]1C(=O)N2CCC[C@H]2[C@]2(O)O[C@](NC(=O)[C@@H]3C=C4c5cccc6[nH]c(Br)c(c56)C[C@H]4N(C)C3)(C(C)C)C(=O)N12`, for which the Potency result is “inactive”.

On to `Cc1[nH]c(C)c(Cl)c(=O)c1Cl`, for which the cytotoxicity was 2.83% [at 15.8 µM] (inactive).

For the compound `OC(CN1CCC(Cc2ccc(F)cc2)CC1)c1ccc(Cl)cc1` (stereo not given), the Potency result is “inactive”.

Regarding `c1ccc(-c2ccccn2)nc1`, the Potency entry is “inactive”.

With `CO[C@@H]1[C@H](OC(=O)/C=C/C=C/C=C/C=C/C(=O)O)CC[C@]2(CO2)[C@H]1[C@@]1(C)O[C@@H]1CC=C(C)C`, the Potency entry is “inactive”.

With `CNCCCN1c2ccccc2CCc2ccccc21`, the Potency result was “inactive”.

Regarding `COCCCN1CCC(NC(=O)c2cc(Cl)c(N)c3c2OCC3)CC1`, the Potency result was “inactive”.

Regarding `C=C(C)C(=O)OCC`, the Potency result is “inactive”.
